Source: PubChem BioAssay AID1159580 (chemical genetic matrix, 2015)
The whole screen tested about 5,500 compounds, of which about 2,000 (36%) were called active. Roughly 18% stayed inconclusive and do not appear here. The list shows a part of the results. Values without a mark were called inactive. Cut-off read from the data, not from the text of the source: active = normalized growth mostly below about 0.91 (no sharp cut-off); inconclusive = no clear call, values can overlap the other calls; inactive = mostly above about 0.92.

Test: chemical genetic growth profiling, strain panel (AID 1159580);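 note: tested at 20 µM; growth read once vehicle control cultures reached saturation at 30 °C; 1 = growth at the plate median or of vehicle wells; lower values mean less growth of the strain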
Conditions: S. cerevisiae deletion strains, growth OD

Structure (SMILES): C/C(=C\C(=O)OCCCCCCCCC(=O)O)C[C@@H]1OC[C@H](C[C@@H]2O[C@H]2[C@@H](C)[C@H](C)O)[C@@H](O)[C@H]1O
- normalized growth (locus YAL021C, strain ccr4, hits give low values): 0.96
- normalized growth (locus YAL026C, strain drs2, hits give low values): 0.958
- normalized growth (locus YAL030W, strain snc1, hits give low values): 0.96
- normalized growth (locus YBL061C, strain skt5, hits give low values): 0.987
- normalized growth (locus YBR009C, strain hhf1, hits give low values): 0.961
- normalized growth (locus YBR023C, strain chs3, hits give low values): 0.979
- normalized growth (locus YBR171W, strain sec66, hits give low values): 0.929
- normalized growth (locus YBR231C, strain swc5, hits give low values): 0.938
- normalized growth (locus YBR279W, strain paf1, hits give low values): 0.986
- normalized growth (locus YCL011C, strain gbp2, hits give low values): 0.972
- normalized growth (locus YCL016C, strain dcc1, hits give low values): 0.967
- normalized growth (locus YCL061C, strain MRC1, hits give low values): 0.965
- normalized growth (locus YCL069W, strain vba3, hits give low values): 0.957
- normalized growth (locus YCR088W, strain abp1, hits give low values): 0.952
- normalized growth (locus YDL005C, strain med2, hits give low values): 0.973
- normalized growth (locus YDL040C, strain nat1, hits give low values): 0.982
- normalized growth (locus YDR001C, strain nth1, hits give low values): 0.956
- normalized growth (locus YDR069C, strain doa4, hits give low values): 0.982
- normalized growth (locus YDR137W, strain rgp1, hits give low values): 0.99
- normalized growth (locus YDR159W, strain sac3, hits give low values): 0.936
- normalized growth (locus YDR195W, strain ref2): 0.964
- normalized growth (locus YDR297W, strain sur2, hits give low values): 0.988
- normalized growth (locus YDR334W, strain swr1, hits give low values): 0.951
- normalized growth (locus YDR335W, strain msn5, hits give low values): 0.963
- normalized growth (locus YDR392W, strain spt3, hits give low values): 0.941
- normalized growth (locus YEL003W, strain gim4, hits give low values): 0.969
- normalized growth (locus YEL037C, strain rad23, hits give low values): 0.968
- normalized growth (locus YEL061C, strain CIN8 (second series), hits give low values): 0.967
- normalized growth (locus YER015W, strain faa2, hits give low values): 0.99
- normalized growth (locus YER016W, strain bim1, hits give low values): 0.974
- normalized growth (locus YER111C, strain swi4, hits give low values): 0.93
- normalized growth (locus YER155C, strain BEM2 (second series), hits give low values): 0.959
- normalized growth (locus YFR010W, strain ubp6, hits give low values): 0.984
- normalized growth (locus YGL167C, strain pmr1, hits give low values): 0.973
- normalized growth (locus YGL173C, strain kem1, hits give low values): 0.979
- normalized growth (locus YGL227W, strain vid30, hits give low values): 0.965
- normalized growth (locus YGL240W, strain doc1, hits give low values): 1.01
- normalized growth (locus YGL253W, strain hxk2, hits give low values): 0.912
- normalized growth (locus YHR013C, strain ard1, hits give low values): 0.985
- normalized growth (locus YHR027C, strain rpn1, hits give low values): 0.987
- normalized growth (locus YHR030C, strain SLT2, hits give low values): 0.895
- normalized growth (locus YHR079C, strain IRE1, hits give low values): 0.919
- normalized growth (locus YHR142W, strain chs7, hits give low values): 0.98
- normalized growth (locus YJL092W, strain hpr5, hits give low values): 0.96
- normalized growth (locus YJL095W, strain BCK1 (second series), hits give low values): 0.965
- normalized growth (locus YJL095W, strain BCK1, hits give low values): 0.898
- normalized growth (locus YJL115W, strain asf1, hits give low values): 0.954
- normalized growth (locus YJL129C, strain trk1, hits give low values): 0.993
- normalized growth (locus YJL154C, strain vps35, hits give low values): 0.968
- normalized growth (locus YJL164C, strain tpk1, hits give low values): 0.98
- normalized growth (locus YJL166W, strain qcr8, hits give low values): 1
- normalized growth (locus YJL187C, strain SWE1, hits give low values): 0.976
- normalized growth (locus YJR066W, strain TOR1, hits give low values): 0.916
- normalized growth (locus YKL160W, strain elf1, hits give low values): 0.982
- normalized growth (locus YKR026C, strain gcn3, hits give low values): 0.931
- normalized growth (locus YKR091W, strain srl3, hits give low values): 0.971
- normalized growth (locus YLL001W, strain dnm1, hits give low values): 0.949
- normalized growth (locus YLL026W, hits give low values): 0.971
- normalized growth (locus YLL041C, strain sdh2, hits give low values): 0.965
- normalized growth (locus YLR027C, strain aat2, hits give low values): 0.965
- normalized growth (locus YLR113W, strain HOG1, hits give low values): 0.827 (active)
- normalized growth (locus YLR221C, strain rsa3, hits give low values): 0.982
- normalized growth (locus YLR258W, strain gsy2, hits give low values): 0.968
- normalized growth (locus YLR262C, strain YPT6 (second series), hits give low values): 0.962
- normalized growth (locus YLR320W, strain mms22, hits give low values): 0.968
- normalized growth (locus YLR342W, strain FKS1, hits give low values): 0.953
- normalized growth (locus YLR357W, strain rsc2, hits give low values): 0.977
- normalized growth (locus YLR370C, strain arc18, hits give low values): 0.957
- normalized growth (locus YLR384C, strain iki3, hits give low values): 0.952
- normalized growth (locus YML120C, strain ndi1, hits give low values): 0.979
- normalized growth (locus YMR058W, strain fet3, hits give low values): 0.989
- normalized growth (locus YMR125W, strain sto1, hits give low values): 0.962
- normalized growth (locus YMR129W, hits give low values): 0.974
- normalized growth (locus YMR205C, strain PFK2, hits give low values): 0.896
- normalized growth (locus YMR231W, strain pep5, hits give low values): 0.961
- normalized growth (locus YNL071W, strain lat1, hits give low values): 0.989
- normalized growth (locus YNL183C, strain NPR1, hits give low values): 0.89
- normalized growth (locus YNL209W, strain ssb2, hits give low values): 1
- normalized growth (locus YNL248C, strain rpa49, hits give low values): 1.02
- normalized growth (locus YNL322C, strain KRE1 (second series), hits give low values): 0.947
- normalized growth (locus YNR049C, strain mso1, hits give low values): 0.951
- normalized growth (locus YOR001W, strain rrp6, hits give low values): 0.991
- normalized growth (locus YOR070C, strain gyp1, hits give low values): 0.969
- normalized growth (locus YOR080W, strain dia2, hits give low values): 0.948
- normalized growth (locus YOR083W, strain WHI5, hits give low values): 0.996
- normalized growth (locus YOR106W, strain vam3, hits give low values): 0.979
- normalized growth (locus YOR231W, strain MKK1, hits give low values): 0.904
- normalized growth (locus YOR265W, strain rbl2, hits give low values): 0.982
- normalized growth (locus YOR270C, strain vph1, hits give low values): 0.987
- normalized growth (locus YOR290C, strain snf2, hits give low values): 0.979
- normalized growth (locus YPL051W, strain arl3, hits give low values): 0.984
- normalized growth (locus YPL078C, strain atp4, hits give low values): 1
- normalized growth (locus YPL106C, strain sse1, hits give low values): 0.906
- normalized growth (locus YPL240C, strain hsp82, hits give low values): 0.975
- normalized growth (locus YPL256C, strain CLN2, hits give low values): 0.911
